Measured values as given in PubChem BioAssay AID1645851 (National Center for Advancing Translational Sciences (NCATS), 2021).
Several values for one entry are separate records, joined by “and”; a condition that tells them apart may be missing. Equal values may be shown once. Screen size: about 140,000 compounds; about 1,200 (0.86%) were called active. Rule as the data show it: active = activity change below about -25%; inactive = the rest. Shown is part of a subset that was picked to be rich in actives. More than one record can exist for a structure, and the calls need not agree.
% is scaled to controls: 0 for no effect and ±100 for the full control effect.
Also: series mostly up to about 58 µM.

What follows are molecules tested against Inositol hexakisphosphate kinase 1 (Homo sapiens) (UniProt Q92551) (assay: Primary qHTS assay for small molecule inhibitors of Inositol hexaphosphate kinase 1 (IP6K1)). Conditions: ADP-Glo luminescence, 2 h, stronger effect = lower value.
Inositol hexakisphosphate kinase 1 (Homo sapiens), sequence (Q92551 whole entry, looked up): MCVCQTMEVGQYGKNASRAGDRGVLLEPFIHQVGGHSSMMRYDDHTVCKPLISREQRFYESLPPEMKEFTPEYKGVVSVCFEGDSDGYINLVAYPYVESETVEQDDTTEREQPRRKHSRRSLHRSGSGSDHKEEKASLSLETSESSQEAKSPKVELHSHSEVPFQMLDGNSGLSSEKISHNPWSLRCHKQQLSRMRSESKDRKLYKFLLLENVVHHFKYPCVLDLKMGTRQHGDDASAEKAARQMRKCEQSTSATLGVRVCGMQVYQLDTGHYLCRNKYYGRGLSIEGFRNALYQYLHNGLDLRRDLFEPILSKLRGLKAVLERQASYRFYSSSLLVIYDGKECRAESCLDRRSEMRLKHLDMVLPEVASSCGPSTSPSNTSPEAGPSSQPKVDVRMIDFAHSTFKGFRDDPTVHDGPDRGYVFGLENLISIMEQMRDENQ
Method in brief: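 ADP-Glo luminescence measures ADP made by human IP6K1 during a 2 h RT reaction with ATP/IP6 (mix at 1.3 mM/130 uM); top library doses 57.5 and 19.1 uM final.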
In the case of `COc1ccc(-n2nc(C3CCN(Cc4ccccn4)CC3)[nH]c2=O)cc1`, the activity change is reported as 7.19% (inactive).
For `COc1ccccc1-c1cc(-c2cccc([S+](C)(=O)[O-])c2)c2onc(C)c2n1`, the activity change was 2.9% (inactive).
In the case of `O=Cc1cccc(-c2cc(F)cc(F)c2)c1`, the activity change is reported as -5.81% (inactive).
`COCCO[C@H]1C(=O)N(C2CCN(C(=O)c3ccsc3)CC2)[C@H]1c1ccncc1` was tested, and the activity change was 6.99% (inactive).
`c1cc(-c2nc3ccncc3[nH]2)ccn1` was tested, and the activity change was 3.83% (inactive) and 13.8% (inactive).
For `O=C(c1cccc(OC2CN(Cc3nccs3)C2)c1)N1CCOCC1`, the activity change was -3.36% (inactive).
With `CCc1cccc(NC(=O)c2cnc(N3CCOCC3)c3ccccc23)c1` the activity change was -10.5% (inactive).
For `O=C(c1ccccc1Cl)N1CCN(C(=O)c2nc3cccnc3n(Cc3ccccc3)c2=O)CC1`, the activity change was -2.58% (inactive).
For `Cc1ccccc1Cc1c(C)nc2c(C(=O)N3CCc4c(c(-c5nncn5C)nn4C)C3)cnn2c1C`, the activity change was 9.9% (inactive).
`CCOC(=O)c1ccc(CSc2nnc3cc(C)c4ccccc4n23)cc1` was tested, and the activity change was -36.2% (active).
For `Cc1ccc2c(c1)N(CC(=O)NCCc1ccc(Cl)cc1)C(=O)c1cccnc1O2`, the activity change was -4.44% (inactive).
With `CCCC(C)N1CC2(CCN(C(=O)c3csc(C(C)C)n3)CC2)OC1=O` (configuration not stated) the activity change was 4.73% (inactive).
In the case of `Cc1ccc(C2(O)CCN(c3nccc(CCC(F)(F)F)n3)CC2)nc1`, the activity change is reported as -3.3% (inactive).
`C=CCCC(=O)N1CCC2(CCCN(Cc3cccc(F)c3F)C2=O)C1` (configuration not stated) was tested, and the activity change was -2.13% (inactive).
In the case of `COc1ccccc1-c1ccc(CN2CCC(NC(=O)c3ccncc3)C2)cc1` (configuration not stated), the activity change is reported as 24.3% (inactive).
With `COc1ccc(CNC(=O)[C@@H](C)C2CC[C@@]3(C)CC[C@H](NC(=O)c4ccc(C#N)cc4)[C@@H](C)[C@@H]3[C@H]2O)cc1` (some centres not stated) the activity change was -11.9% (inactive).
`COc1ccc(-c2nc3ccncc3[nH]2)cc1` was tested, and the activity change was -18.1% (inactive) and -33.5% (active).
With `COc1ccc(C(=O)N2CCCC2C(=O)N2CCCC2c2nc3ccncc3[nH]2)cc1` (configuration not stated) the activity change was 15.6% (inactive).
`CC(C)(C)c1ccc(C(=O)Nc2cc(Cl)c(Br)cc2C(=O)O)cc1` was tested, and the activity change was -35.3% (active).
With `O=S(=O)(N[C@@H]1CCOC[C@H]1Oc1ccccn1)c1ccc(Cl)s1` the activity change was -5.56% (inactive).
With `CN1CC(=O)N(C2CCC2)Cc2c(NCC(C)(C)C)ncnc21` the activity change was 15.1% (inactive).
With `COc1ccc(C2Cn3nnc(C(=O)N4CCN(C(=O)c5ccc(C)cc5C)CC4)c3CO2)cc1` (configuration not stated) the activity change was -25.2% (active).
With `NC(=O)Cn1ccc2cc(OCC3CCN(C(=O)C4CCCC4)CC3)cnc21` the activity change was -2.13% (inactive).
For `CC(C)NC(=O)N1CCN(c2ccc3nnc(C4CC4)n3n2)CC1`, the activity change was 5.65% (inactive).
With `COc1ccccc1-c1cc(-c2cn[nH]c2)c2onc(C)c2n1` the activity change was -25.3% (active).
For `COc1cccc(Nc2n[nH]c(C(O)c3cccc(C(F)(F)F)c3)n2)c1` (configuration not stated), the activity change was -3.83% (inactive).
With `Cc1cc(N2CCC3(CC2)CC(c2ccccc2)C(=O)N3C)ncn1` (configuration not stated) the activity change was 10.4% (inactive).
In the case of `COc1ccc(OC2CN(CC3CCCCC3)C2)cc1`, the activity change is reported as -18% (inactive).
For `O=C(CC1CCCN(c2cnn(CC3CC3)c(=O)c2)C1)N1CCCC1` (configuration not stated), the activity change was 15.7% (inactive).
In the case of `O=C(NCc1ccccc1)c1ccc2nc(-c3ccnc(Cl)c3)oc2c1`, the activity change is reported as -0.193% (inactive).
`CC1=C[C@@H](CNC(C)C)[C@H](C(C)C)C[C@H]1Cc1nnc(-c2ccc(C)cc2)o1` was tested, and the activity change was -3.97% (inactive).
In the case of `COc1ccccc1NC(=O)C1=C(C)Nc2ncnn2C1c1sccc1C` (configuration not stated), the activity change is reported as -0.661% (inactive).
With `N#Cc1ccc(C(=O)Nc2ccc([C@H]3OCC(=O)N(Cc4cccnc4)[C@@H]3CO)cc2)cc1` the activity change was -3.68% (inactive).
In the case of `CC1=C(C(=O)Nc2ccccc2Cl)C(c2cccs2)n2ncnc2N1` (configuration not stated), the activity change is reported as -26.4% (active).
`O=c1cc(-c2cccnc2)oc2c(-c3cccc(CO)c3)nccc12` was tested, and the activity change was -18.5% (inactive).
In the case of `CC(C)(C)OC(=O)N1CCC(c2c(C(=O)N3CCc4ccccc4C3)cnn2-c2ccc(F)cc2)CC1`, the activity change is reported as -28.8% (active).
`O=C(NC1CCN(Cc2ccccc2)CC1)c1ccc(Cn2c(=O)c3ccccc3n(Cc3cccc(F)c3)c2=O)cc1` was tested, and the activity change was 6.69% (inactive).
With `CC(=O)N1CCN(c2ccc3nnc(-c4ccc(C)cn4)n3n2)CC1` the activity change was -10.9% (inactive).
For `O=C1CCC2(C(=O)NCCCN3CCCC3)CCC=C2N1C1CCCC1` (configuration not stated), the activity change was 9.28% (inactive).
In the case of `CC(C)Cn1c(=O)c(C(=O)NCc2ccc(F)cc2)nc2cccnc21`, the activity change is reported as 8.42% (inactive).
`C#C[C@]1(O)CC[C@H]2[C@@H]3CCC4=C/C(=N/O)CC[C@@H]4[C@H]3CC[C@@]21CC` was tested, and the activity change was -79.6% (active).
`Cc1noc2c(-c3cccc(CO)c3)cc(-c3ccccc3)nc12` was tested, and the activity change was -16.9% (inactive).
